This note sets out measurements from PubChem BioAssay.

The nature of experiment [1]: antimalarial activity against Dd2 strain (AID 2302;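 active = growth inhibition above 50% at the single 2 µM test dose, taken to imply half-maximal potency below 2 µM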;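 note: 0% = DMSO untreated growth and 100% = chloroquine plus artemisinin killed control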). The note with it: P. falciparum Dd2 in RBCs, LDH growth readout, 72 h; at 2 µM; stronger effect = higher value.
The nature of experiment [2]: HepG2 cytotoxicity, primary screen, cytotoxicity control for P. falciparum antimalarial project, cell-based, ATP luminescence (AID 2303;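 active = inhibition above 50%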;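 note: 0% = DMSO wells and 100% = digitonin-killed cells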). Particulars: HepG2 viability, 24-48 h, at 10 µM, stronger effect = higher value.
The target in experiment [3] is L-lactate dehydrogenase (Plasmodium falciparum (isolate CDC / Honduras)) (UniProt Q27743). The experiment in a line: PfLDH activity inhibition – cell lysate, 3D7 strain, counter-screen for P. falciparum growth inhibition project (AID 2304).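 Note: 0% = vehicle and 100% = reference inhibitor.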 Particulars: P. falciparum 3D7 crude extract, LDH APAD/NBT absorbance; at 2 µM; stronger effect = higher value. (In general: Counterscreens check selectivity or assay interference.)
Sequence of L-lactate dehydrogenase (Plasmodium falciparum (isolate CDC / Honduras)) (Q27743 whole entry, looked up): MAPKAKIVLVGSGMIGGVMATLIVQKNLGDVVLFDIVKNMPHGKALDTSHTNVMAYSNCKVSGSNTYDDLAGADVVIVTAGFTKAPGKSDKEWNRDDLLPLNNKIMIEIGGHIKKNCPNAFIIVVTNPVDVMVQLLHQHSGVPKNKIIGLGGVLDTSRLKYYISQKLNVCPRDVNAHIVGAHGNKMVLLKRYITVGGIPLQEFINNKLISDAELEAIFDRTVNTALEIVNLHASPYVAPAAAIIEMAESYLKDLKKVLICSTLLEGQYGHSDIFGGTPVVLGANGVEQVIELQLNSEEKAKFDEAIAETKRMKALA

The nature of experiment [4]: inhibition of 3D7 malaria parasite growth – strain 3D7 (AID 2306).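 Note: 0% = DMSO wells and 100% = chloroquine plus artemisinin control wells.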 The note with it: P. falciparum 3D7 erythrocytic growth, LDH absorbance, 72 h; at 2 µM; stronger effect = higher value.
Experiment [5] addresses Calcium-dependent protein kinase 1 (Plasmodium falciparum (isolate 3D7)) (UniProt P62344). The experiment in a line: PfCDPK1 kinase inhibitors, biochemical, TCAMS library (AID 1159585; cut-off not given, nearly all actives have IC50 up to about 0.98 µM;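 note: inhibitors leave more ATP so luminescence rises with inhibition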). The note with it: recombinant PfCDPK1, Kinase-Glo ATP depletion luminescence. For orientation: In Kinase-Glo more light means more ATP remaining.
In experiment [6] the target is Plasmodium falciparum protein kinase 6 (PK6, PF3D7_1337100) (UniProt Q8IDW1). The experiment in a line: PfPK6 kinase inhibitors, biochemical, TCAMS library (AID 1159586). Particulars: recombinant PfPK6, Kinase-Glo ATP depletion luminescence.
Sequence of Plasmodium falciparum protein kinase 6 (PK6, PF3D7_1337100) (Q8IDW1 1-305): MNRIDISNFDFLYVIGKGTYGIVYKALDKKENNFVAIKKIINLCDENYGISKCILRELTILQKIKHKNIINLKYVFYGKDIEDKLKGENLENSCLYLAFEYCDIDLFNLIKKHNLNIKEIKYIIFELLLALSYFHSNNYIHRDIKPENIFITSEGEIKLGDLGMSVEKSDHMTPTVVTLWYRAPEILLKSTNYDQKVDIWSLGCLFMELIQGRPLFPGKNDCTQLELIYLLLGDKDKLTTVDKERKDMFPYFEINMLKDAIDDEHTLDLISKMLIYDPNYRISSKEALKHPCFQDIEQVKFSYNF
Experiment [7] has as its target Protein kinase 7 (PK7), Plasmodium falciparum 3D7 (PF3D7_0213400) (UniProt Q7YTF7). The experiment can be described thus: inhibition of Plasmodium PK7 catalytic activity – biochemical, TCAMS antimalarial set, Kinase-Glo luminescence (AID 1159587). The note with it: recombinant PfPK7, Kinase-Glo ATP depletion luminescence.
The target in experiment [8] is Calcium-dependent protein kinase 4 (Plasmodium falciparum (isolate 3D7)) (UniProt Q8IBS5). The experiment can be described thus: PfCDPK4 kinase inhibitors, biochemical, TCAMS library (AID 1159588; cut-off not given, nearly all actives have IC50 up to about 0.91 µM). Particulars: recombinant PfCDPK4, Kinase-Glo ATP depletion luminescence.
Sequence of Calcium-dependent protein kinase 4 (Plasmodium falciparum (isolate 3D7)) (Q8IBS5 whole entry, looked up): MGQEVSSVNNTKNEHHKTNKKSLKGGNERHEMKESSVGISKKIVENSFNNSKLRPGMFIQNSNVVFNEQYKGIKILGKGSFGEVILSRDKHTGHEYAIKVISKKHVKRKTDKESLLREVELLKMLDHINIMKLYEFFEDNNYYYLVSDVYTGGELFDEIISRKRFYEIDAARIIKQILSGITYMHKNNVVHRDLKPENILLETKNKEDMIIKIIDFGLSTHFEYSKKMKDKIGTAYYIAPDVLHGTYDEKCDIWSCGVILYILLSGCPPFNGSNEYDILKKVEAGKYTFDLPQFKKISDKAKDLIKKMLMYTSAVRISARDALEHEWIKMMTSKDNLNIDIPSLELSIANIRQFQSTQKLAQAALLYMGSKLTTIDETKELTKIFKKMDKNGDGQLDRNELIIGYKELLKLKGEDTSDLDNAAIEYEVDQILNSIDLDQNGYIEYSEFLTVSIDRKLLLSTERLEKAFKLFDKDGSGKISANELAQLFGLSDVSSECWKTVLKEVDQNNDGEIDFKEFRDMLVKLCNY

Values without a mark were called inactive. For some of these results: Results with a measured potency or affinity are listed apart. Active and inactive are the calls of the source. Unless noted, the rule behind the calls is not given here.

Sequence of Calcium-dependent protein kinase 1 (Plasmodium falciparum (isolate 3D7)) (P62344 whole entry, looked up): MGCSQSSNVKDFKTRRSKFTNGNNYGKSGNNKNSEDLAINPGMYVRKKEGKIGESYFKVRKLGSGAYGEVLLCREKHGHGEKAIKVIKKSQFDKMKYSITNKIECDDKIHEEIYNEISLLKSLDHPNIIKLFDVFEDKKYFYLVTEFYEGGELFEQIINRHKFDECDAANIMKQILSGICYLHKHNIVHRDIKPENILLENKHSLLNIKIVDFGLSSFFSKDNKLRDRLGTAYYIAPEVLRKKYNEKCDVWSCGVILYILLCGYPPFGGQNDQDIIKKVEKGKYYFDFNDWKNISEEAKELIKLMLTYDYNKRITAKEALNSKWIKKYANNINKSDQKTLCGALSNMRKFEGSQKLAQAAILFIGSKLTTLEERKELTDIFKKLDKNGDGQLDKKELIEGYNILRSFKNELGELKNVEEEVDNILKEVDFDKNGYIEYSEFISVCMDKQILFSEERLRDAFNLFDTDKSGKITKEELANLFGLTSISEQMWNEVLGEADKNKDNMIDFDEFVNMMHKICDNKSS
Sequence of Protein kinase 7 (PK7), Plasmodium falciparum 3D7 (PF3D7_0213400) (Q7YTF7 1-343): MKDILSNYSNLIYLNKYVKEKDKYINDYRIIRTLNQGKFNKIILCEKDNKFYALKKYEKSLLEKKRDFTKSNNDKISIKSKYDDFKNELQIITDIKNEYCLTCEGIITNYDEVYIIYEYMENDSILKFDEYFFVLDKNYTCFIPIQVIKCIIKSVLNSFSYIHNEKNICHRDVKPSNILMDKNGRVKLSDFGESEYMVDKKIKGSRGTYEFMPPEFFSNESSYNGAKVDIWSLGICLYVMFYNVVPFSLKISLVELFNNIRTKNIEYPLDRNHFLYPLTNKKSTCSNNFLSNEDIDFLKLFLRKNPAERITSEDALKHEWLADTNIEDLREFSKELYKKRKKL

Consider `CC1(C)CC(NC(=O)NC2CCN(Cc3ccccc3)CC2)CC(C)(CNC(=O)NC2CCN(Cc3ccccc3)CC2)C1` (stereo not given), for which the growth inhibition in experiment [1] was 2%; in experiment [4], 93% (active). Further, the inhibition in experiment [2] was 10%; in experiment [3], 5%. In addition, the outcome in experiment [5], in experiment [6], in experiment [7] and in experiment [8] was inactive.
In the case of `COc1ccc2nccc([C@@H](O)CN3CCC(NCc4ccc5scnc5c4)CC3)c2c1`, the growth inhibition in experiment [1] is 93% (active); in experiment [4], 101% (active). Besides, the inhibition was 17% in experiment [2] and -1% in experiment [3]. The result in experiment [5], in experiment [6], in experiment [7] and in experiment [8] was inactive.
For `COc1ccc(Nc2c3ccc(Cl)cc3nc3ccc(OC)cc23)cc1`, the figures for the growth inhibition in experiment [1] and in experiment [4] were 99% (active) and 94% (active), respectively. Also, the inhibition in experiment [2] was 14%; in experiment [3], 3%. Also, the outcome in experiment [5], in experiment [6], in experiment [7] and in experiment [8] was inactive.
Take `Cc1nc(-c2ccc(-c3ccc(NC(=O)c4coc5ccc(N6C[C@@H](C)N(C)[C@@H](C)C6)cc45)cc3)c(C)c2)no1`: the growth inhibition in experiment [1] was 46%; in experiment [4] it was 96% (active). Besides, the inhibition in experiment [2] is 21%; in experiment [3] it was 1%. The outcome in experiment [5], in experiment [6], in experiment [7] and in experiment [8] was inactive.
For the molecule `O=C1CCCN1CCCNCc1ccc(-c2cccc(-c3nc4ccc(C(F)(F)F)cc4[nH]3)c2)cc1`, the figures for the growth inhibition in experiment [1] and in experiment [4] were 98% (active) and 100% (active), respectively. The results for the inhibition in experiment [2] and in experiment [3] were 14% and 2%, respectively. The outcome in experiment [5], in experiment [6], in experiment [7] and in experiment [8] was inactive.
Consider `O=C(Nc1ccc2c(c1)CCN2C1CCN(Cc2csc3ccccc23)C1)c1ccco1` (stereo not given), for which the growth inhibition in experiment [1] and in experiment [4] was 95% (active) each time. The inhibition was -5% in experiment [2] and -2% in experiment [3]. Further, the result in experiment [5], in experiment [6], in experiment [7] and in experiment [8] was inactive.
In the case of `COc1cc(NC(=O)/C=C/c2cc(F)cc(F)c2F)cc(OCCN2CCN(CCN3CCOCC3)CC2)c1`, the growth inhibition in experiment [1] is 94% (active); in experiment [4] it was 102% (active). For the same molecule, the inhibition in experiment [2] was 21%; in experiment [3] it was 0%. In addition, the outcome in experiment [5], in experiment [6], in experiment [7] and in experiment [8] was inactive.
For the molecule `CN(C)Cc1ccc(-c2cccc(Nc3nccc(NCC(O)c4ccccc4)n3)c2)cc1` (stereo not given), the figures for the growth inhibition in experiment [1] and in experiment [4] were 100% (active) and 102% (active), respectively. Also, the inhibition in experiment [2] was 74% (active); in experiment [3], -1%. In addition, the result in experiment [5], in experiment [6], in experiment [7] and in experiment [8] was inactive.
Turning to `COc1ccc(-c2ccc3c(-c4ccc(F)cc4)cnc(N)c3c2)cn1`, the growth inhibition is 86% (active) in experiment [1] and 99% (active) in experiment [4]. The inhibition in experiment [2] is 4%; in experiment [3] it was -5%. The outcome in experiment [5], in experiment [6], in experiment [7] and in experiment [8] was inactive.
Regarding `CCOc1ccc(C(=O)Nc2cc3c(c(C(F)(F)F)c2)CCNC3)cc1Cl`, the values for the growth inhibition in experiment [1] and in experiment [4] were 1% and 91% (active), respectively. Also, the inhibition is 4% in experiment [2] and -4% in experiment [3]. Moreover, the result in experiment [5], in experiment [6], in experiment [7] and in experiment [8] was inactive.
On to `Cc1cccc2[nH]c(-c3ccc(-c4ccc(CNCc5ccc(CN)cc5)cc4)s3)nc12`, for which the growth inhibition in experiment [1] is 85% (active); in experiment [4], 101% (active). Moreover, the figures for the inhibition in experiment [2] and in experiment [3] were 4% and -8%, respectively. The outcome in experiment [5], in experiment [6], in experiment [7] and in experiment [8] was inactive.
Regarding `CN(C)CCNc1ncnc2c1[nH]c1ccc(Cl)cc12`, the figures for the growth inhibition in experiment [1] and in experiment [4] were 8% and 100% (active), respectively. The inhibition was 7% in experiment [2] and 4% in experiment [3]. Also, the result in experiment [5], in experiment [6], in experiment [7] and in experiment [8] was inactive.
In the case of `COc1ccc(Br)cc1C1Nc2ccc3ccccc3c2C2=C1C(=O)CC(c1ccccc1)C2` (stereo not given), the growth inhibition is 96% (active) in experiment [1] and 101% (active) in experiment [4]. The inhibition in experiment [2] was 25%; in experiment [3], 4%. Moreover, the result in experiment [5], in experiment [6], in experiment [7] and in experiment [8] was inactive.
Regarding `Oc1ccc(CCNCCCCCCNCCc2ccc(Cl)c3ccccc23)cc1O`, the values for the growth inhibition in experiment [1] and in experiment [4] were 1% and 99% (active), respectively. Moreover, the values for the inhibition in experiment [2] and in experiment [3] were 22% and -4%, respectively. The outcome in experiment [5], in experiment [6], in experiment [7] and in experiment [8] was inactive.
For the molecule `CCNc1cc(C(=O)N[C@@H](Cc2ccccc2)[C@H](O)CNC2(CC)CC2)cc(N2CCCCS2(=O)=O)c1`, the growth inhibition is 94% (active) in experiment [1] and 97% (active) in experiment [4]. In addition, the results for the inhibition in experiment [2] and in experiment [3] were 59% (active) and 0%, respectively. The outcome in experiment [5], in experiment [6], in experiment [7] and in experiment [8] was inactive.
In the case of `Cc1cc(C)c2oc(-c3cccc(NC(=O)c4ccc([N+](=O)[O-])o4)c3C)nc2c1`, the growth inhibition in experiment [1] was 67% (active); in experiment [4], 90% (active). The inhibition was -1% in experiment [2] and 0% in experiment [3]. The outcome in experiment [5], in experiment [6], in experiment [7] and in experiment [8] was inactive.
With `COc1cc2nc(NCCc3ccccc3)nc(NCc3cc(C)no3)c2cc1OC`, the figures for the growth inhibition in experiment [1] and in experiment [4] were 100% (active) and 99% (active), respectively. Moreover, the values for the inhibition in experiment [2] and in experiment [3] were 5% and -3%, respectively. In addition, the outcome in experiment [5], in experiment [6], in experiment [7] and in experiment [8] was inactive.
As for `O=C(/C=C/c1ccc(Cl)c(Cl)c1)NCCCCCN1CCC(NC(=S)Nc2cccc(Cl)c2)CC1`, the growth inhibition is 43% in experiment [1] and 99% (active) in experiment [4]. For the same molecule, the inhibition in experiment [2] is 24%; in experiment [3], 4%. The result in experiment [5], in experiment [6], in experiment [7] and in experiment [8] was inactive.
On to `COCCNCc1ccc(-c2cccc(CNc3ccc(OC)cc3)c2)cc1`, for which the growth inhibition is 2% in experiment [1] and 94% (active) in experiment [4]. The inhibition was 16% in experiment [2] and -1% in experiment [3]. Further, the result in experiment [5], in experiment [6], in experiment [7] and in experiment [8] was inactive.
For the molecule `COc1cccc(C(=O)Nc2sc3c(c2C(N)=O)CCCC3)c1OC`, the growth inhibition in experiment [1] was 8%; in experiment [4] it was 99% (active). The inhibition is 6% in experiment [2] and -2% in experiment [3]. The result in experiment [5], in experiment [6], in experiment [7] and in experiment [8] was inactive.

The inhibition is the change of the read-out against control, counted positive when it falls.
